Assay results as given in PubChem BioAssay.
Calls of active or inactive are those of the source. Unless noted, the rule behind the calls is not given here.

Key:
[1] = compound effects on lung adenocarcinoma cell viability – A549, calcein-AM fluorescence, 48 h, basal, profiling panel (AID 1162); details: higher = more signal; note: test concentration not given here
[2] = compound effects on differentiated 3T3-L1 adipocyte viability – cell-based, 3T3-L1 adipocytes, calcein-AM fluorescence, 48 h, basal, profiling panel (AID 1163); details: 3T3-L1 adipocytes viability, higher = more signal; note: test concentration not given here
[3] = compound effects on hepatocellular carcinoma cell viability – HepG2, calcein-AM fluorescence, 48 h, basal, profiling panel (AID 1164); details: higher = more signal; note: test concentration not given here
[4] = compound effects on multiple myeloma cell viability – MM1S, calcein-AM fluorescence, 48 h, basal, profiling panel (AID 1165); details: higher = more signal;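 note: viability of MM1S multiple myeloma cells under basal unstimulated conditions; test concentration not given here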
[5] = calcein-AM signal in unstimulated myeloma cells – cell-based, calcein-AM fluorescence, 48 h, PK04 Diversity Set, profiling panel (AID 1166); details: RPMI8226 myeloma viability, higher = more signal;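 note: cells grown under basal conditions without added stimulus; test concentration not given here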
[6] = JC-1 mitochondrial signal, unstimulated HepG2 cells – cell-based, JC-1 fluorescence, 24 h, 100 nL compound, profiling panel (AID 1167); details: HepG2 mitochondrial potential, higher = more signal; note: test concentration not given here
[7] = JC-1 mitochondrial signal, unstimulated adipocytes – cell-based, JC-1 fluorescence, 3T3-L1 adipocytes, 24 h, 100 nL compound, profiling panel (AID 1168); details: JC-1 mitochondrial fluorescence, higher = more signal, called active from +8 up or from −8 down; note: test concentration not given here
[8] = JC-1 mitochondrial signal, unstimulated myeloma cells – cell-based, JC-1 fluorescence, RPMI8226, 24 h, 100 nL compound, profiling panel (AID 1169); details: JC-1 mitochondrial potential fluorescence, higher = more signal; note: test concentration not given here
[9] = JC-1 mitochondrial signal, unstimulated MM1S myeloma – cell-based, JC-1 fluorescence, 24 h, 100 nL compound, profiling panel (AID 1170); details: MM1S mitochondrial potential, higher = more signal; note: test concentration not given here
[10] = resazurin metabolic signal in A549 cells – cell-based, resazurin fluorescence, 24 h, PK04 Diversity Set, profiling panel (AID 1171); details: A549 viability, higher = more signal, called active from +8 up or from −8 down; note: test concentration not given here
[11] = resazurin metabolic signal in HepG2 cells – cell-based, resazurin fluorescence, 24 h, PK04 Diversity Set, profiling panel (AID 1172); details: HepG2 viability, higher = more signal; note: test concentration not given here
[12] = budding yeast growth changes without added modifier – OD600, strain BY4716, 24 h, basal condition, primary screen (AID 1173); details: S. cerevisiae BY4716 growth, OD600, 24 h; higher = more signal, called active from +8 up or from −8 down
[13] = viability profiling in MM1S myeloma cells – cell-based, resazurin fluorescence, basal, 24 h, PK04 Diversity Set, profiling panel (AID 1174); details: higher = more signal, called active from +8 up or from −8 down; note: test concentration not given here
[14] = target: Dihydroorotate dehydrogenase (quinone), mitochondrial (Plasmodium falciparum (isolate 3D7)) (UniProt Q08210); experiment: inhibition of P. falciparum DHODH – biochemical, C-terminal His tag, absorbance 600 nm, primary screen (AID 1175); details: PfDHODH enzyme, DCIP absorbance 600 nm; higher = more signal, called active from +8 up or from −8 down;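 note: recombinant parasite enzyme with a five histidine tag at its C terminus; test concentration not given here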
[15] = inhibition of PAO1 biofilm formation – strain PAO1, LB-PBS medium, absorbance 600 nm, primary screen (AID 1176); note: test concentration not given here; details: P. aeruginosa PAO1 growth/biofilm, A600, 12 h; higher = more signal
[16] = growth modulation of vineyard yeast isolate – strain RM11-1a, OD600, basal, 24 h, primary screen (AID 1177);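 note: cultures grown under basal conditions with no added stressor; test concentration not given here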; details: S. cerevisiae RM11-1a growth, OD600, 24 h; higher = more signal, called active from +8 up or from −8 down
[17] = growth of efflux-deficient E. coli DRC39 – strain DRC39, OD650, 24 h, E. coli filamentation inducers, primary screen (AID 1178);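 note: growth measured as culture turbidity by optical density at 650 nm; test concentration not given here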; details: E. coli DRC39 acrAB, higher = more signal, called active from +8 up or from −8 down
[18] = growth of efflux-deficient E. coli DRC39 – strain DRC39, OD650, 48 h, E. coli filamentation inducers, primary screen (AID 1179);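 note: screen aims at cell division blockers that make cells filament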; details: E. coli DRC39 delta-acrAB growth, higher = more signal, called active from +8 up or from −8 down
[19] = viability profiling in RPMI8226 myeloma cells – cell-based, resazurin fluorescence, basal, 24 h, PK04 Diversity Set, profiling panel (AID 1180); details: higher = more signal;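 note: RPMI8826 multiple myeloma cell line at 5000 cells per well; test concentration not given here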
[20] = target: E3 ubiquitin-protein ligase XIAP (Homo sapiens) (UniProt P98170); experiment: small molecules binding XIAP protein – biophysical, small-molecule microarray, fluorescence 635 nm, primary screen (AID 1181); details: higher = more signal;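 note: score merges 667 nm emission and signal to noise over triplicate slides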
Sequence of E3 ubiquitin-protein ligase XIAP (Homo sapiens) (P98170 whole entry, looked up): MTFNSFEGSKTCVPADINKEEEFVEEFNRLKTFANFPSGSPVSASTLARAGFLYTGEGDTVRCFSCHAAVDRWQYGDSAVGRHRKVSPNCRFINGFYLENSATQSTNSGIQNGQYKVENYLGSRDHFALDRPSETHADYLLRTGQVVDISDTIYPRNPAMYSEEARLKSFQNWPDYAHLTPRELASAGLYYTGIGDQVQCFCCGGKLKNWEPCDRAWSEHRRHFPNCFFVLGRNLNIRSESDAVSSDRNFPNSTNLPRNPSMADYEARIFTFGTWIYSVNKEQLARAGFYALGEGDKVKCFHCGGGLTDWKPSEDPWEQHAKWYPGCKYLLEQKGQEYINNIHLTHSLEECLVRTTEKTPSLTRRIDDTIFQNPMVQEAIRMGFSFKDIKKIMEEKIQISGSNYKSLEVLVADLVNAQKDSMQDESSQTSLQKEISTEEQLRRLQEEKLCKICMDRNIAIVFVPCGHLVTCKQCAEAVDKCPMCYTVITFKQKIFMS

Sequence of Dihydroorotate dehydrogenase (quinone), mitochondrial (Plasmodium falciparum (isolate 3D7)) (Q08210 whole entry, looked up): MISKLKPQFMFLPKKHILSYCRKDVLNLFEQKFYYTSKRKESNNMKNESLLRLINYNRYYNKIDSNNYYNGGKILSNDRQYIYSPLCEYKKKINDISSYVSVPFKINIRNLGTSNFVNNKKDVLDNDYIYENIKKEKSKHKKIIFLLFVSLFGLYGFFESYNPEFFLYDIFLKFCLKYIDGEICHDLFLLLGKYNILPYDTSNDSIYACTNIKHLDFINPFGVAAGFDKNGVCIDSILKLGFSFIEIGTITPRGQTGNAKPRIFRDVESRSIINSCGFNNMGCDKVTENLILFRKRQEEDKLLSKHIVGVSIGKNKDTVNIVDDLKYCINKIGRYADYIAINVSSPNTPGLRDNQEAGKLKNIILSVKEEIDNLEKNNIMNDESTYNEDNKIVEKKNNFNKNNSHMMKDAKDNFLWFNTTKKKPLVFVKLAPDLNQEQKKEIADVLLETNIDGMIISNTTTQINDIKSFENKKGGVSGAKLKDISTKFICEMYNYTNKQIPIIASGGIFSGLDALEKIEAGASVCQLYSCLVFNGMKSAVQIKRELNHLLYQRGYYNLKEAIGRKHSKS

SMILES | z-score [1] | z-score [2] | z-score [3] | z-score [4] | z-score [5] | z-score [6] | z-score [7] | z-score [8] | z-score [9] | z-score [10] | z-score [11] | z-score [12] | z-score [13] | composite z-score [14] | z-score [15] | z-score [16] | z-score [17] | z-score [18] | z-score [19] | composite z-score [20]
CC=CC1=C(CO)C(=O)[C@@H]2O[C@@H]2C1=O | -0.912 | -1.18 | -0.88 | -3.5 | -2.88 | -1.86 | -0.316 (inactive) | -1 | -2.1 | -0.315 (inactive) | -0.714 | -1.37 (inactive) | -1.58 (inactive) | 0.324 (inactive) | 0.827 (inactive) | -1.22 (inactive) | 0.246 (inactive) | 0.537 (inactive) | -0.875 | -0.0498
COCOc1ccc(Br)cc1C(=O)[C@@H]1O[C@H]1c1cccc(OC)c1 | 0.131 | 0.314 | -0.418 | -2.86 | -1.51 | -1.39 | -0.276 (inactive) | -0.724 | -0.261 | -0.486 (inactive) | -0.0514 | -8.36 (active) | -1.86 (inactive) | 0.0095 (inactive) | -0.257 (inactive) | 0.45 (inactive) | 0.534 (inactive) | 0.35 (inactive) | -0.516 | 0.184
COc1cccc([C@H]2Oc3ccc(OC)cc3C(=NOC(C)CN3CCCCc4nc(C)c(C)cc43)[C@@H]2O)c1 (stereo not given in full) | 0.217 | -0.527 | 0.0117 | -1.02 | -0.836 | -0.108 | -0.832 (inactive) | -0.00251 | -0.144 | -0.565 (inactive) | -0.621 | -0.951 (inactive) | -1.16 (inactive) | -0.695 (inactive) | 0.253 (inactive) | -0.0905 (inactive) | 0.597 (inactive) | 0.748 (inactive) | -1.16 | -0.0525
CCN1C(=O)[C@H]2[C@H]3[C@H](O)[C@H](O)CC(=O)[C@@H]3CC[C@H]2C1=O | 0.111 | 0.0891 | 0.0082 | -0.681 | 0.177 | 0.231 | 0.55 (inactive) | -0.0467 | -0.22 | -0.561 (inactive) | -0.309 | -0.553 (inactive) | -0.399 (inactive) | -0.308 (inactive) | -0.72 (inactive) | -0.162 (inactive) | -0.307 (inactive) | -0.164 (inactive) | -0.752 | 0.112
O=C1[C@H]2[C@H]3[C@H](O)[C@H](O)CC(=NOCc4ccccc4)[C@H]3CC[C@H]2C(=O)N1Cc1ccc2c(c1)OCO2 | 0.446 | 0.717 | -1.25 | 0.424 | -1.69 | 0.701 | -0.802 (inactive) | 0.0189 | 0.349 | 0.392 (inactive) | 0.616 | -0.0033 (inactive) | 0.13 (inactive) | -0.51 (inactive) | -0.695 (inactive) | 0.0065 (inactive) | 0.698 (inactive) | -1.38 (inactive) | 0.129 | -0.0663
CCCNC(=O)OC[C@H]1O[C@H](c2ccccc2)C=C[C@@H]1Oc1ccc(OC)cc1 | -0.365 | 0.125 | -0.138 | -0.543 | -0.0859 | -0.362 | -0.307 (inactive) | -0.215 | 0.0375 | -0.745 (inactive) | -0.889 | -1.88 (inactive) | -1.06 (inactive) | 0.152 (inactive) | -0.115 (inactive) | -0.0966 (inactive) | 0.507 (inactive) | 0.342 (inactive) | -0.35 | -0.0629
O=c1n(Cc2cc3c(cc2Cl)OCO3)c(=O)n2n1CC[C@@H]1C(=NOCc3ccccc3)[C@H]3O[C@H]3[C@@H](O)[C@@H]12 | 0.7 | -0.362 | 0.941 | -0.64 | 0.341 | 1.1 | 0.218 (inactive) | 0.185 | 0.178 | -1.11 (inactive) | -0.0806 | -1.61 (inactive) | -0.595 (inactive) | -1.22 (inactive) | 0.14 (inactive) | -1.8 (inactive) | -0.485 (inactive) | -0.628 (inactive) | -1.02 | -0.0365
CO[C@H]1COC(=O)[C@@H]2CCCN2C(=O)CC=C[C@@H](C)[C@H](OC)COC(=O)[C@@H](OCc2ccccc2)C=C[C@@H]1C | -0.622 | 0.852 | 0.305 | 0.41 | -0.697 | 0.887 | 0.377 (inactive) | 0.0666 | -0.305 | 0.0375 (inactive) | -0.416 | -1.72 (inactive) | 1.58 (inactive) | -2.88 (inactive) | -1.01 (inactive) | -0.965 (inactive) | 0.421 (inactive) | 0.29 (inactive) | 0.552 | -0.284
COC(=O)CC=C[C@@H](C)[C@@H](C=NO[C@@H](C)c1cc(-c2c(C)cc(C)cc2C)no1)NS(=O)(=O)c1ccc(C)cc1 | -0.985 | 0.885 | -0.145 | 0.236 | -1.75 | -0.189 | -1.08 (inactive) | 0.634 | -0.147 | 0.298 (inactive) | 0.245 | -0.358 (inactive) | -0.019 (inactive) | -2.27 (inactive) | -0.998 (inactive) | -0.2 (inactive) | -1.1 (inactive) | -1.55 (inactive) | -0.33 | -0.169
